The source of these data is the supplement of paper PMC10849652.

About 8,800 targets were measured; listed, in parts, are those with a hit and a random draw of the rest. About 0.5% of all pairs of compound and target were hits.

Chain of UniProt Q13555 (Q13555 whole entry, looked up): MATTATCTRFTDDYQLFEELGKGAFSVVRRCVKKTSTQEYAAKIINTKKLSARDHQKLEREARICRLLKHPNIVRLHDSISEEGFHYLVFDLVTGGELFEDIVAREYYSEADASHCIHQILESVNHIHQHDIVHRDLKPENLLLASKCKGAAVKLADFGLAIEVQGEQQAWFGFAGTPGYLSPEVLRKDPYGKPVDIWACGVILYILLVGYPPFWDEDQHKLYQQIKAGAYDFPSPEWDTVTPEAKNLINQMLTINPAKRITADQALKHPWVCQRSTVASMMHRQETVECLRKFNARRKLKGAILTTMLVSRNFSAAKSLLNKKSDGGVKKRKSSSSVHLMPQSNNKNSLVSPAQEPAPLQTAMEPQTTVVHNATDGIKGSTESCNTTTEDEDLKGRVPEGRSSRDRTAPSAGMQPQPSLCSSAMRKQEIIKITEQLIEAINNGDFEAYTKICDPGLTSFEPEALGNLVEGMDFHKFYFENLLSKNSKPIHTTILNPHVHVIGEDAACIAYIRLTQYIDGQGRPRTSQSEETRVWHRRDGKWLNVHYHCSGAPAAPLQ
Chain of UniProt P15056 (P15056 whole entry, looked up): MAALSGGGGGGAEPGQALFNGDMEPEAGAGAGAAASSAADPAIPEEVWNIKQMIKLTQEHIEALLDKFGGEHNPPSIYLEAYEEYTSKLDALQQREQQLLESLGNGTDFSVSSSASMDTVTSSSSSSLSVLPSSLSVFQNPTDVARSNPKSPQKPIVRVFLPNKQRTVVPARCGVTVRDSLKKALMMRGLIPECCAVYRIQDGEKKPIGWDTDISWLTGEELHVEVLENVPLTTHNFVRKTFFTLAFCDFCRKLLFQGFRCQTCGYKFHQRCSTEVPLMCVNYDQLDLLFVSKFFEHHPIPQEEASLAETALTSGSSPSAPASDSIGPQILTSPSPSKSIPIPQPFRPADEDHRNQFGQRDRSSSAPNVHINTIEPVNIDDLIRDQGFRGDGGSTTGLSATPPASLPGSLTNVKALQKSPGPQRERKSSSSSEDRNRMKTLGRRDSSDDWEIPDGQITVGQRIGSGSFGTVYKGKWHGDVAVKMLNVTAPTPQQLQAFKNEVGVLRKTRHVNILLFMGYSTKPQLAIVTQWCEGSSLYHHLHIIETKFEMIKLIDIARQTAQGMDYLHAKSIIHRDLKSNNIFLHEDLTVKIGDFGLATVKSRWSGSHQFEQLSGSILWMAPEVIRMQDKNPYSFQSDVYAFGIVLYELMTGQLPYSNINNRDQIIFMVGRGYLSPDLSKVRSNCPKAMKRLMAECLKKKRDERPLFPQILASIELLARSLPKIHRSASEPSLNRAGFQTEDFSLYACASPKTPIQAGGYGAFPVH
Chain of UniProt Q86WR0 (Q86WR0 whole entry, looked up): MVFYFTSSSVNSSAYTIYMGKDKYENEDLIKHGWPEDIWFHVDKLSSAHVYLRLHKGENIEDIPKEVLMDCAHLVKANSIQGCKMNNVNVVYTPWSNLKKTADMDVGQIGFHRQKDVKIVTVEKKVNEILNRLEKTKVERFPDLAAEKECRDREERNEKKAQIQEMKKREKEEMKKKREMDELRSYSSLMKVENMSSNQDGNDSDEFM
Chain of UniProt Q8TAP6 (Q8TAP6 whole entry, looked up): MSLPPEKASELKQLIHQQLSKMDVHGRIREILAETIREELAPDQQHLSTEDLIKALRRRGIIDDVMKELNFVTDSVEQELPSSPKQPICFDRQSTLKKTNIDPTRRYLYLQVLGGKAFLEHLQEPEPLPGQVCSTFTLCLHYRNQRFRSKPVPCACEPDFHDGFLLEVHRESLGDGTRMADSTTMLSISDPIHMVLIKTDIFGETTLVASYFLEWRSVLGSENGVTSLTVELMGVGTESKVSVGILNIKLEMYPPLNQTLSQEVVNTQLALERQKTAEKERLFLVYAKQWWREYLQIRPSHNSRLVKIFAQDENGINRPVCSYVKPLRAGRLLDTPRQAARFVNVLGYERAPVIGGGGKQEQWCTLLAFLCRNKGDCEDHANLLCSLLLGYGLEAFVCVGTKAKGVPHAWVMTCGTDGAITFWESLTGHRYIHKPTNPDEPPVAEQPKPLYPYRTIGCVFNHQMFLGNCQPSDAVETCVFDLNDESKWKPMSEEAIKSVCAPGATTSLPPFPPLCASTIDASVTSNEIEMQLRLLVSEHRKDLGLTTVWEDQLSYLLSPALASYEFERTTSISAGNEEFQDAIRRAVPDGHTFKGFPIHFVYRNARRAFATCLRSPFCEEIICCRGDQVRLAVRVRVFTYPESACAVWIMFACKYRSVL
Chain of UniProt P22676 (P22676 whole entry, looked up): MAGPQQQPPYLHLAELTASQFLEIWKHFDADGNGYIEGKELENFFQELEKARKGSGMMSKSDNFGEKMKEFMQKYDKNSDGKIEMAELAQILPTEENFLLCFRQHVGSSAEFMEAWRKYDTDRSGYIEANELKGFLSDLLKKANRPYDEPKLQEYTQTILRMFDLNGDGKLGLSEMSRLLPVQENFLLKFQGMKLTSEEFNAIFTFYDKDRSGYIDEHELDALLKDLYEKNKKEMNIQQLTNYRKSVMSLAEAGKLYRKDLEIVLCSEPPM
Chain of UniProt P23634 (P23634 whole entry, looked up): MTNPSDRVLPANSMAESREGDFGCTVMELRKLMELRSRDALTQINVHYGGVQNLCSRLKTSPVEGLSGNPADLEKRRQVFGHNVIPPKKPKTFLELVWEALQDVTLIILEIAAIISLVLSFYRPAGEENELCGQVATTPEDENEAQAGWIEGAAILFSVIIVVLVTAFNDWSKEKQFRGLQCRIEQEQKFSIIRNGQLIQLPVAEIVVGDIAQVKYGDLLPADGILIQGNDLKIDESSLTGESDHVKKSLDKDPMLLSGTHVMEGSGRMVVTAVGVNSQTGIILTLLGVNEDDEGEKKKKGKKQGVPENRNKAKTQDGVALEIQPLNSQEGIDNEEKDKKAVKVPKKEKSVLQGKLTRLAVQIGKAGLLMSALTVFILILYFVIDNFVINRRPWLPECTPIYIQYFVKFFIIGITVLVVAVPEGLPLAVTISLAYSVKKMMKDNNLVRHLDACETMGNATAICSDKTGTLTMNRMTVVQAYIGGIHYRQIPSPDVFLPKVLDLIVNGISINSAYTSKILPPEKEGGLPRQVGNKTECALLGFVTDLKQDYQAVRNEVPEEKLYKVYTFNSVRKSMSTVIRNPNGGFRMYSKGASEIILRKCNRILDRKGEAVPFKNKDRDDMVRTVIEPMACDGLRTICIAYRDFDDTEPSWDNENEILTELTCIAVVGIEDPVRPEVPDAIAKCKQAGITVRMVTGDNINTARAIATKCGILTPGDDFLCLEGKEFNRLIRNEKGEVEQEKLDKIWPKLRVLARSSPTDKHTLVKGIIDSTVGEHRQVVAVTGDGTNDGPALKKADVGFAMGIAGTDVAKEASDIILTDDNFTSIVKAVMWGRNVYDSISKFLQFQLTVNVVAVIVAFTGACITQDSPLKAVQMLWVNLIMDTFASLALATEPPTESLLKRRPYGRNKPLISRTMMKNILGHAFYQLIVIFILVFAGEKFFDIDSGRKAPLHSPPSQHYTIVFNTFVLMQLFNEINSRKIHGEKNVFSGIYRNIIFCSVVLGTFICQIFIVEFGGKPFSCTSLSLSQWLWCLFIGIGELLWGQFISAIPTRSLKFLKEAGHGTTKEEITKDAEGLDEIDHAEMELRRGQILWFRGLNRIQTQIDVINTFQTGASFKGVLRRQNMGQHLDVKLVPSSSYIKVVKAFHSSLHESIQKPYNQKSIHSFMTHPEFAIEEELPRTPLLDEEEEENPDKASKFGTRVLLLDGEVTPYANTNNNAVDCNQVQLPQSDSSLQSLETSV
Chain of UniProt Q9H257 (Q9H257 whole entry, looked up): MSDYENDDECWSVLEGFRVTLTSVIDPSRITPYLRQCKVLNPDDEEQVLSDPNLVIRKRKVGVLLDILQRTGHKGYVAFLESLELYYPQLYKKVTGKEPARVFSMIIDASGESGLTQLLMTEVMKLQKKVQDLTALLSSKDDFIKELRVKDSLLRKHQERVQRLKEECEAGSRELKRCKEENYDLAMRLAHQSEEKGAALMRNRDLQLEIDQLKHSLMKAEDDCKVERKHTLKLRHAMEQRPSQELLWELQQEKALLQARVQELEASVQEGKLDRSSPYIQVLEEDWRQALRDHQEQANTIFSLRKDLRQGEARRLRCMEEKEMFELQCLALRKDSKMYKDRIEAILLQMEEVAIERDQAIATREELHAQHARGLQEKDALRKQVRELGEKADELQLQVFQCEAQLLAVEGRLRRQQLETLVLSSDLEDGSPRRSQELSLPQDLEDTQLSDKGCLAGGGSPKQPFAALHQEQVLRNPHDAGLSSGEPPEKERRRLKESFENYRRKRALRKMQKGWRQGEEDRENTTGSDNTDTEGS
Chain of UniProt Q9UEE9 (Q9UEE9 whole entry, looked up): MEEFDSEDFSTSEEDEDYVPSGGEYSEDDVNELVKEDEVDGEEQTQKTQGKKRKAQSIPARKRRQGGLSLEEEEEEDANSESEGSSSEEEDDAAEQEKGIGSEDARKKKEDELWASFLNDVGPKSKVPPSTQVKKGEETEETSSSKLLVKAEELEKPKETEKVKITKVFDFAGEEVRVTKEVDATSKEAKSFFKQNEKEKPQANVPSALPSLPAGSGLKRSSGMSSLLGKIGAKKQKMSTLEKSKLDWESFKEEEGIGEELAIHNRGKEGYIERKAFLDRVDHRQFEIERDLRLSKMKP
Chain of UniProt O95067 (O95067 whole entry, looked up): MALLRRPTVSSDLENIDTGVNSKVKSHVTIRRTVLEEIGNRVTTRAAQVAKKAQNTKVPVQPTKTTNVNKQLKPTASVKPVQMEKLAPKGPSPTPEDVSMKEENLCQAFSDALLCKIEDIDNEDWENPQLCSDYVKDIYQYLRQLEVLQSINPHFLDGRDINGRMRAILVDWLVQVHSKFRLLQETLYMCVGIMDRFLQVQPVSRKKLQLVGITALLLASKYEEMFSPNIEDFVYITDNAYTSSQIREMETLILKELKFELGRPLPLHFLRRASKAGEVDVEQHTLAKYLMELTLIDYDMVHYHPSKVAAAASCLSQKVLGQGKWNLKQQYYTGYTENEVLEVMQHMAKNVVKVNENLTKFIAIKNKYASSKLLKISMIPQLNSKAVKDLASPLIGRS

Compound in this experiment: CCN(CCCOc1ccc2c(Nc3cc(CC(=O)Nc4cccc(F)c4)[nH]n3)ncnc2c1)CCOP(=O)(O)O [barasertib]
The experiment can be described thus: log2 fold change, soluble protein after heating vs DMSO (PISA); higher = thermal stabilisation; K562 lysate, 10 uM; active = over 0.2 and 3.5 SD of the protein, either way, in both replicates (recomputed). An outline of the steps:
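Thermal stability, expressed as log-two fold change relative to solvent controls, is given from duplicates. Crude K562 extract in PBS pH 7.4 with 1 mM MgCl2, at 1 mg/mL protein, was treated with 10 μM compound for 30 min and heated in aliquots for 3 min across 48°C-58°C. After pooling, adjustment to 0.5% NP-40 at 4°C and centrifugation at 21,000xg for 90 min, supernatant protein was measured by TMTpro 16plex LC-MS/MS with channel sums equalised.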
As to CARD9 (UniProt Q9H257), the log2 fold change is 0.008 (inactive).
With ATG13 isoform 2 (UniProt O75143), the log2 fold change was 0.024 (inactive).
The value for CCDC25 (UniProt Q86WR0) was 0.01 (inactive).
The value for CCPG1 isoform 5 (UniProt Q9ULG6) was 0.034 (inactive).
As for BRAF (UniProt P15056), the figure is 0.012 (inactive); as for CALB2 (UniProt P22676), 0.375 (active); as for CES2 isoform 4 (UniProt O00748), -0.052 (inactive).
Turning to CCDC47 (UniProt Q96A33), the log2 fold change is 0.002 (inactive).
As to CCNB2 (UniProt O95067), the log2 fold change is 0.06 (inactive).
The value for ATP2B4 (UniProt P23634) was 0.026 (inactive).
CDKN1C (UniProt P49918): the log2 fold change is -0.041 (inactive).
The value for ATAD3B (UniProt Q5T9A4) was -0.007 (inactive); that for CEP76 (UniProt Q8TAP6) was 0.085 (inactive); that for CDK13 (UniProt Q14004) was -0.061 (inactive).
As for C2CD5 isoform 3 (UniProt Q86YS7), the figure is 0.049 (inactive); as for CDAN1 (UniProt Q8IWY9), 0.014 (inactive).
As for ATRIP (UniProt Q8WXE1), the figure is -0.036 (inactive); as for CAMK2G isoform 8 (UniProt Q13555), 0.058 (inactive).
Turning to CDC16 (UniProt Q13042), the log2 fold change was -0.018 (inactive).
The value for CDC7 (UniProt O00311) was -0.005 (inactive); that for BNIP1 (UniProt Q12981) was 0.057 (inactive); that for CAD (UniProt P27708) was -0.004 (inactive).
For the target CFDP1 (UniProt Q9UEE9), the log2 fold change is -0.066 (inactive).
